Several values for one entry are separate records, joined by “and”; a condition that tells them apart may be missing. Identical values can stand only once. Inconclusive results are not listed. A call without a number means that no potency is given here. Activity calls are given as the source filed them. Unless noted, calls follow the shape of the dose curve; as a rule, active = well fitted curve in the direction sought with a large enough effect; inconclusive = small, poorly fitted or top-dose-only effect, or another doubt; inactive = no such curve, though single readings can be large; an effect the other way counts as inactive or inconclusive.
Key:
[1] = qHTS Assay for Lipid Storage Modulators (AID 1519; calls by dose curve); settings: Drosophila S3 cells, BODIPY lipid droplet/cell ratio, laser cytometry, cells loaded with oleic acid
Outline: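 Cells seeded at 5,000 per well were treated with compounds over a concentration series and loaded with oleic acid (400 uM, as added). Lipid droplet fluorescence (488 nm excitation, 500-530 nm channel) was read by laser-scanning cytometry and normalized to 20 uM Triacsin C.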

[2] = molecular target: DNA repair nuclease/redox regulator APEX1 (Homo sapiens) (UniProt P27695); test: qHTS Validation Assay for Inhibitors of the Human Apurinic/apyrimidinic Endonuclease 1 (APE1) (AID 1705;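 also: TAMRA fluorescence gain over two minutes as APE1 cuts a quenched THF abasic duplex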)
Outline: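 Substrate: 50 nM final fluorophore/quencher THF-abasic duplex. Enzyme preincubated with compounds 15 min, RT. Progress derived from fluorescence difference, third minus first kinetic read.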

[3] = Counterscreen for APE1 Inhibitors: Fluorescent Dye Displacement Validation Assay (AID 1707)
Outline: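 Signal: ThO fluorescence (ex 480 nm/em 540 nm) on binding 50 nM dsDNA; displacement by test compound reduces it. Conditions: 250 nM dye, 50 mM Tris-HCl pH7.5, 2 mM MgCl2, 50mM NaCl, 0.01% Tween-20.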

[4] = molecular target: Endonuclease 4 (Escherichia coli (strain K12)) (UniProt P0A6C1); test: Counterscreen for APE1 Inhibitors: qHTS Validation Assay for Inhibitors of Endonuclease IV (AID 1708)
Outline: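 Conditions: 2 nM enzyme, 50 nM TAMRA/BHQ-2 substrate, pH 7.5 Tris buffer with 2 mM MgCl2, RT. Compound preincubation 15 min; readout three fluorescence reads 60 s apart, third-minus-first.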

[5] = qHTS for differential inhibitors of proliferation of Plasmodium falciparum line 7G8 (AID 1815);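 also: parasite growth measured after three days of incubation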; also: potency is read from the fitted curve at half-maximal effect
[6] = qHTS for differential inhibitors of proliferation of Plasmodium falciparum line GB4 (AID 1816); settings: Potency: Plasmodium falciparum GB4 proliferation inhibition;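 also: parasite growth measured after 72 h incubation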; also: potency is read from the fitted curve at half-maximal effect
[7] = qHTS for differential inhibitors of proliferation of Plasmodium falciparum line 3D7 (AID 1876); also: potency is read from the fitted curve at half-maximal effect
[8] = qHTS for differential inhibitors of proliferation of Plasmodium falciparum line D10 (AID 1877);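 also: parasites grown with compound for 72 h before DNA staining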
[9] = qHTS for differential inhibitors of proliferation of Plasmodium falciparum line Dd2 (AID 1882); settings: Potency: Plasmodium falciparum Dd2 proliferation inhibition; also: nearly all actives have a fitted effect of over 65% in size; also: potency is read from the fitted curve at half-maximal effect
Outline: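 SYBR Green DNA fluorescence (ex 485, em 535 nm) after overnight lysis quantifies parasite growth; compound exposure lasted 72 h at 37 C on infected red cells at 2.5% hematocrit, 0.3% parasitemia (final). Artemisinin 0.29 uM and vehicle wells define normalization.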

[10] = measured here: cell count channel max response
[11] = measured here: lipid channel max response

DNA repair nuclease/redox regulator APEX1 (Homo sapiens), sequence (P27695 whole entry, looked up): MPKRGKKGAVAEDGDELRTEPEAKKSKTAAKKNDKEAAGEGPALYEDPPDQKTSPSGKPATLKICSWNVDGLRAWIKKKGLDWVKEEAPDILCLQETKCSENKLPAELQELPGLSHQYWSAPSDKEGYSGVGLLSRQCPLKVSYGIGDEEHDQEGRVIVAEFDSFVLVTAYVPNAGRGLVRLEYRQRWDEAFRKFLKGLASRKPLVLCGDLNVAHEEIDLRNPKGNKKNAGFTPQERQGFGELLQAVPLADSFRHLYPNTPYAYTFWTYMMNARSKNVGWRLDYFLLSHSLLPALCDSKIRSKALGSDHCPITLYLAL

Structure (SMILES)	activity change, negative = inhibition ([1]; at 57.5 µM (top of the series))	max response [1, 10]	max response [1, 11]	Potency [2]	Potency [3]	Potency [4]	Potency [5]	Potency [6]	Potency [7]	Potency [8]	Potency [9]	activity change, negative = inhibition ([1]; at 25.7 µM (top of the series))
Nc1ccn([C@H]2CC[C@@H](CO)O2)c(=O)n1	0.404% (inactive) and -0.834% (inactive)	-7.59% and -3.68%	-4.32% and -4.82%	inactive	inactive	inactive	inactive	inactive	inactive	inactive	inactive	
CN(C)CCOC(c1ccccc1)c1ccccc1	0.806% (inactive)	-10.1% and 40.8%	-13% and 41%	inactive	inactive		3.98 µM (active)		inactive	inactive	3.98 µM (active)	-4.2% (inactive)
Cn1c(=O)c2c(ncn2C)n(C)c1=O	9.95% (inactive) and -17.6% (inactive)	6.09% and -15.3%	17.2% and -15.6%	inactive	inactive	inactive	inactive	inactive	inactive	inactive	inactive	
NC12CC3CC(CC(C3)C1)C2	3.74% (inactive) and -0.728% (inactive)	0.387% and 4.41% and -44.8%	-3.12% and 9.04% and -45.9%	inactive	inactive	inactive		11.2 µM (active)	inactive	inactive		-3.08% (inactive)
Cc1cnc(C(=O)NCCc2ccc(S(=O)(=O)NC(=O)NC3CCCCC3)cc2)cn1	0.481% (inactive)	-0.601% and 30.7%	0.0944% and 30.2%	inactive	inactive	inactive	inactive	inactive	inactive	inactive	inactive	1.51% (inactive)
COC(=O)Nc1nc2ccc(C(=O)c3cccs3)cc2[nH]1	1.19% (inactive)	-4.31% and 9.27%	-12.3% and 9.44%	inactive	inactive	inactive					inactive	-7.22% (inactive)
NC(=O)OCC(COC(N)=O)c1ccccc1	-4.42% (inactive)	-0.783%	-3.41%	inactive	inactive	inactive	inactive	inactive	inactive	inactive	inactive	
CNCCCC12CCC(c3ccccc31)c1ccccc12	-1.14% (inactive) and 2.05% (inactive)	-12.7% and 1.78% and 3.8%	-13.9% and 1.75% and 6.48%	inactive	inactive	inactive	11.2 µM (active)	8.91 µM (active)	10 µM (active)		11.2 µM (active)	-2.57% (inactive)

Reference: PubChem BioAssay (NCATS)
